Bioassay records (PubChem BioAssay)
rCAG binder: molecules binding r(CAG) RNA repeats | r(CAG) RNA repeat, TO-PRO-1 dye displacement fluorescence | inhibition, % at 3 µM | 370,000 compounds, 1.3% hits;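 active means inhibition above the plate cutoff, the mean of all test compounds on that plate plus 3 SD, cut at about 35% in these data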;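 further: 0% = DMSO alone and 100% = 100 µM mitoxantrone as full dye displacement; higher means more dye released from RNA so lower well fluorescence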
MsrA inhibitor: bovine MsrA inhibition; 360,000 compounds, 0.75% hits; AID 651718; purified bovine MsrA, absorbance read-out; inhibition, % at 15.5 µM;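 further: 0% = vehicle wells with enzyme and 100% = reference inhibitor wells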
MsrA act: activators of bovine methionine sulfoxide reductase A; purified bovine MsrA, absorbance read-out; 360,000 compounds, 0.3% hits; activation, % at 10.6 µM; in the data active means activation above about 7.5%;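 further: 0% = vehicle and 100% = reference activator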
NadD block: NadD (S. aureus) enzyme inhibition. purified NadD enzyme, colorimetric absorbance read-out. inhibition, % at 20 µM. 360,000 compounds, 0.78% hits. AID 602399; in the data active means inhibition above about 26%
MsrA inh confirm: confirmation of bovine MsrA inhibitors. shares compounds with MsrA inhibitor. purified bovine MsrA, absorbance read-out. inhibition, % at 15.5 µM. 2,300 compounds, 41% hits;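 further: coupled to thioredoxin reductase with NADPH and selenocystamine and DMSO as substrate; 0% = vehicle only and 100% = full effect of reference inhibitor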
An asterisk follows results filed as active; / = not tested or not shown. Sampled rows, rich in hits. Any-hit rate of the full collection: about 2.7%. Unless noted, no stated cut-off is given here; in the data, active means inhibition above about 4.5%; inactive means the rest.

SMILES	rCAG binder	MsrA inhibitor	MsrA act	NadD block	MsrA inh confirm
O=C(Nc1ccc(Nc2ccccc2)cc1)c1ccc(Cl)cc1	6	0	2	-2	/
COc1ccc(/C=C(\CC(=O)O)c2nc3ccccc3o2)cc1	7	5.9*	-5	0	4
S=C(Nc1ccc(Cl)cc1)OC1CCC12CCC(c1ccccc1)CC2 (stereo unspecified)	7	/	/	/	/
N#Cc1nc(-c2cccs2)oc1N1CCOCC1	1	5.1*	-4	1	2
N#C/C(=C(/O)CN1CCCCC1)c1nc(-c2ccc(Cl)cc2)cs1	6	3	-2	4	/
O=C1c2cccc3c([N+](=O)[O-])ccc(c23)C(=O)N1c1ccccn1	0	9.2*	-8	-1	6.0*
Cc1ccsc1/C=N/NC(=O)C(=O)NCC(C)C	-1	5.6*	-3	-7	3
Cc1ccc(/C=C/C(=O)c2ccccc(=O)c2O)c(C)c1	33	3	-10	18	/
Cc1cccc(NC(=O)CNC(=O)[C@H]2O[C@@H](n3ccc(N)nc3=O)[C@H](O)[C@@H]2O)c1C	2	0	-2	3	/
CC(C)N1CCc2c(sc(NC(=O)c3ccc(S(=O)(=O)N4CCOCC4)cc3)c2C#N)C1	/	/	-3	8	/
COc1cc(/C=N/Nc2cccc(C)c2)ccc1OC(=O)c1cccs1	6	1	0	8	/
CCN(CC)c1ccc(C=Nc2ccc(N(C)C)cc2)c(O)c1	12	5.9*	-12	-4	2
O=C1CS/C(=N\N=C\c2ccco2)N1c1ccccc1	14	0	-5	1	/
CCC1=NN2C(=N)/C(=C\c3cccn3-c3ccc(Cl)cc3)C(=O)N=C2S1	7	0	-2	14	/
Cc1ncc(CO)c(/C=N/Nc2cccc(Cl)n2)c1O	10	9.4*	2	-4	3
Cc1ccc(-c2n[nH]c(=S)n2/N=C/c2sccc2C)cc1	20	4.7*	1	4	3
CN(C)c1ccc(/C=N/NC(=O)c2cc(=O)[nH]c3ccccc23)cc1	4	7.1*	-2	-2	5
COc1ccccc1Cc1c(-c2ccc(F)cc2)nc2c(C)cc(Br)cn12	9	0	5	2	/
c1ccc2cc(Cn3ccc4ccc(-c5ccc6ccn(Cc7ccc8ccccc8c7)c6c5)cc43)ccc2c1	28	/	/	/	/
CC(C)C[C@H]1CNC(=S)N1C[C@H]1CCCN1C[C@H](Cc1ccc(O)cc1)N1C[C@H](Cc2ccccc2)N(CC2CCCCC2)C1=S	11	1	-8	9	/
CCC(C(=O)NC1CCCCC1)N(Cc1cccs1)C(=O)CCC(=O)Nc1cc(C)on1 (stereo unspecified)	-7	0	0	-1	/
CCN(CC)c1ccc(/C=N/NC(=O)C2CC2)cc1	-4	5.8*	-5	-5	5.5*
C=CCc1c(C)nc(C)nc1N/N=C/c1ccc([N+](=O)[O-])cc1	-3	7.0*	-4	-1	5
CC1C[N+](=C2C=C(N3CCOCC3)CC(C)(C)C2)CC(C)O1 (stereo unspecified)	0	11*	-13	15	6.7*
CCOC(=O)c1nnn(-c2nonc2-c2ccccc2)c1C	0	19*	0	-2	14*
SMILES	rCAG binder	MsrA inhibitor	MsrA act	NadD block	MsrA inh confirm
Cc1cc(C)nc(Nc2ncc(O)n2-c2ccc(Br)cc2)n1	5	8.1*	-5	-1	1
CSCCCNC(=O)c1oc(=O)c2ccccc2c1-c1ccc(C)cc1	-2	/	/	/	/
COc1cc(OC)cc(-c2oc(=O)c3cc(OC)c(OC)cc3c2C#CCCO)c1	8	11*	-5	-13	7.8*
CN(Cc1ccccc1)C(=O)OCc1cn(Cc2ccccc2F)nn1	-2	/	/	/	/
N#C/C(=C/c1ccc(CNS(=O)(=O)c2ccccc2)o1)C(=O)NCc1ccccc1	4	4.8*	-3	-6	4
Cc1cc(C(=O)OCC(=O)Nc2c(F)cccc2F)c(C)n1-c1ccccc1	-8	0	-1	-3	/
CCOC(=O)/C(C#N)=C1/C=CN(c2ccc(C)cc2)C=N1	1	6.6*	-6	-2	5.2*
COc1ccc(-n2sc3c(c2=S)-c2cc(OC)ccc2NC3(C)C)cc1	7	-1	-5	-3	/
Cc1cc(C)nc(NS(=O)(=O)c2ccc(NC(=O)COc3ccccc3F)cc2)n1	12	0	-3	-5	/
O=C(N=Nc1c(O)[nH]c2ccccc12)c1ccc(CN2CCOCC2)cc1	1	6.1*	2	-7	3
COc1ccc(-c2sc(Nc3ccc(F)c(F)c3F)nc2CCC(=O)NN)cc1	10	-1	-3	6	/
Cn1c2c(c(=O)n(C)c1=O)C(C(F)(F)F)(C(F)(F)F)N=C(c1ccc(Cl)cc1)N2	/	/	-6	4	/
